Compounds without any hit were thinned out: in the full panel of roughly 79,000, 15% have a hit. Unmarked numbers belong to inactive results. The source made the active and inactive calls. No stated cut-off is given here; in the data, active means growth inhibition above about 70%; inactive means the rest. Where a SMILES comes first, the peptide text is derived from it.

A short description of assay [1]: NCI Yeast Anticancer Drug Screen. Data for the rad50 strain (AID 155).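 Further: 0% = growth of vehicle-only cultures of the same strain.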 Conditions: S. cerevisiae rad50 strain growth inhibition; at 50.0 µM; hits give high values. The method, boiled down: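 A DNA repair-deficient yeast mutant serves as the test organism; compound-induced growth inhibition is calculated against vehicle-treated cells.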
The nature of assay [2]: NCI Yeast Anticancer Drug Screen. Data for the mec2-1 strain (AID 157). The settings on record: S. cerevisiae mec2-1 strain, at 50.0 µM, hits give high values. An outline of the steps:
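Readout is yeast growth inhibition, normalised to vehicle-treated controls, in the mec2-1 strain exposed to compound.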

The nature of assay [3]: NCI Yeast Anticancer Drug Screen. Data for the sgs1 mgt1 strain (AID 161).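 Further: 0% = growth of cultures given vehicle only.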 The settings on record: S. cerevisiae sgs1 mgt1 strain, at 50.0 µM, hits give high values. An outline of the steps:
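Yeast cells carrying a defined DNA-repair defect were exposed to test compounds. Growth inhibition was measured relative to vehicle-treated controls.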

Assay [4] is described as follows: NCI Yeast Anticancer Drug Screen. Data for the cln2 rad14 strain (AID 165).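 Further: 0% = growth equal to vehicle treated cultures.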 Conditions: S. cerevisiae cln2 rad14 strain, at 50.0 µM, hits give high values. The method, boiled down:
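Relative to vehicle controls, growth inhibition of compound-treated cln2 rad14 yeast was recorded.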

A short description of assay [5]: NCI Yeast Anticancer Drug Screen. Data for the bub3 strain (AID 167). The settings on record: S. cerevisiae bub3 mutant strain, at 50.0 µM, hits give high values. An outline of the steps:
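Inhibition values come from growth of compound-treated mutant yeast normalised to vehicle-treated controls.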

Assay [6] can be described thus: NCI Yeast Anticancer Drug Screen. Data for the mlh1 rad18 strain (AID 175). Conditions: S. cerevisiae mlh1 rad18 strain growth inhibition; at 50.0 µM; hits give high values. The method, boiled down: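 Test agents were incubated with a yeast strain of defined genotype (DNA damage repair defect). Inhibition of growth was derived by comparison with vehicle-exposed cultures.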

Regarding `CC(=O)c1ccc2ccccc2c1O`, the growth inhibition in assay [1] was 2.6%; in assay [2] it was -11.7%; in assay [3], -25.5%; in assay [4], -11.1%; in assay [5], -3%; in assay [6] it was -5.45%.
`CS(=O)(=O)Nc1nc2ccccc2c(=O)o1`: the growth inhibition in assay [1] is -50.8%; in assay [2], -21.9%; in assay [3] it was -15.3%; in assay [4] it was -39.7%; in assay [5] it was 3.75%; in assay [6] it was 4.85%.
`Nn1c(Cc2ccccc2)n[nH]c1=O`: the growth inhibition is 10.2% in assay [1]; -13.3% in assay [2]; 12.2% in assay [3]; 6.55% in assay [4]; -9.4% in assay [5]; -14.2% in assay [6].
As for `O=NN(CCCl)C(=O)NCCc1cccc[n+]1[O-]`, the growth inhibition in assay [1] was 2.6%; in assay [2], 14.3%; in assay [3], -14.1%; in assay [4], -5.75%; in assay [5] it was -2.45%; in assay [6] it was -57.6%.
With `C1CCN(CCC2CCNCC2)C1`, the growth inhibition is 5.5% in assay [1]; -19.4% in assay [2]; -15.1% in assay [3]; 13.5% in assay [4]; -1% in assay [5]; 3.8% in assay [6].
For `COc1cccc(C2c3cc4c(cc3OC(NNC(N)=O)C2C)OCO4)c1O` (stereo not drawn), the growth inhibition was -12.8% in assay [1]; -8.6% in assay [2]; 2.55% in assay [3]; 9.9% in assay [4]; -2.75% in assay [5]; -7.35% in assay [6].
With `N#CCCN1CCCSC1=S`, the growth inhibition was 6.15% in assay [1]; 17.1% in assay [2]; 4.2% in assay [3]; 4.05% in assay [4]; -3.1% in assay [5]; 1.7% in assay [6].
Turning to `Cc1ccc(NC(=S)N2CCCCC2C)cc1C` (stereo not drawn), the growth inhibition in assay [1] was 17.9%; in assay [2], 11.7%; in assay [3], 12.7%; in assay [4], 3.1%; in assay [5], 16.6%; in assay [6], -6.15%.
As to `COc1cc(C(=O)CBr)c(OC)cc1C`, the growth inhibition in assay [1] is 10.9%; in assay [2], -10.7%; in assay [3] it was 38%; in assay [4], 17%; in assay [5] it was 2.15%; in assay [6], 46.8%.
Turning to `O=C(CN1CCOCC1)Nc1ccc(S(=O)(=O)c2ccc([N+](=O)[O-])cc2)cc1`, the growth inhibition was 52.3% in assay [1]; 15% in assay [2]; 99.3% (active) in assay [3]; 98.3% (active) in assay [4]; 96.7% (active) in assay [5]; 26.1% in assay [6].
For the compound `N=C1C=C/[N+](=C\C=CCO)C([O-])=N1`, the growth inhibition in assay [1] is -18.2%; in assay [2] it was -20.6%; in assay [3], -35.3%; in assay [4] it was -2.55%; in assay [5], -43.4%; in assay [6], -3.2%.
As for `COc1cccc(NC(=O)C(=O)C(C(C)=O)c2nc3ccc(Cl)cc3[nH]c2=O)c1` (stereo not drawn), the growth inhibition was -16.3% in assay [1]; 3.7% in assay [2]; -19.2% in assay [3]; 15.4% in assay [4]; 2.25% in assay [5]; -5.4% in assay [6].
Regarding `O=[N+]([O-])c1ccccc1S(=O)(=O)c1cc(Cl)cc2c1NCCC2`, the growth inhibition in assay [1] was 16.8%; in assay [2] it was 0.15%; in assay [3] it was 26.8%; in assay [4], 9.15%; in assay [5] it was 38.8%; in assay [6] it was 30.9%.
On to `CC1NC(=O)C2CCCN2C(=O)C2CCCN2C(=O)C(C(C)C)NC(=O)C(Cc2ccccc2)NC(=O)C(Cc2ccccc2)NC(=O)C2CCCN2C(=O)C2CCCN2C(=O)C(Cc2ccccc2)NC(=O)C(Cc2ccccc2)NC1=O` (stereo not drawn) (cyclo(AFFPPFFVPP); configuration not given here), for which the growth inhibition was 6.65% in assay [1]; -8.5% in assay [2]; -2.35% in assay [3]; 2.8% in assay [4]; 1.25% in assay [5]; 16.6% in assay [6].
Take `O=C(c1ccccc1)c1ccncc1`: the growth inhibition in assay [1] is 28.2%; in assay [2] it was -4.4%; in assay [3] it was -27.2%; in assay [4], -1%; in assay [5], -1.9%; in assay [6], -3.1%.
In the case of `O=C(O)c1ccc2c(c1)S(=O)(=O)NC2=O`, the growth inhibition in assay [1] is 1.15%; in assay [2], 10.2%; in assay [3] it was 13%; in assay [4], -26.1%; in assay [5], 12.1%; in assay [6], -8%.
In the case of `CCOC(=O)/C=C(/OCC)c1cccc(Cl)c1`, the growth inhibition in assay [1] was 9.4%; in assay [2], -5.95%; in assay [3] it was 13.8%; in assay [4], 16.3%; in assay [5], 39.4%; in assay [6], -1.85%.
Turning to `CCCc1nc2ccccc2c(=O)n1/N=C/c1ccc(Cl)cc1`, the growth inhibition in assay [1] is 0.5%; in assay [2], 7.3%; in assay [3], -0.4%; in assay [4], 5.7%; in assay [5], 0.9%; in assay [6], 7.95%.

The record behind these values is PubChem BioAssay (NCI).
